# This is a sample that favours compounds with a hit; in the whole collection about 3.4% have one here.
# Mito fusion act = mitochondrial division inhibition or fusion activation. S. cerevisiae fusion-defective mutant growth rescue, CellTiterGlo 48 h. Potency, µM (highest dose often 46.1 µM), without a hit: top-dose growth rescue (activation), usual class: activators. 320,000 compounds, 0.23% hits. AID 485298; note: % of control where 0% means no effect; nearly all actives have a fitted effect of over 45% in size
#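 Growth-rescue viability read-out: after 48 h at the non-permissive 37C in glycerol/ethanol YPEG, yeast mitochondrial fusion mutants are measured by CellTiterGlo luminescence; compounds (23 nl pinned per well) restoring growth score as division inhibitors or fusion activators.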
# GLS inhibitor = glutaminase GLS (human) inhibition. O94925. GLS enzymatic activity, qHTS titration. Potency, µM (highest dose often 45.5 µM), inactives show at the top dose activity change, negative = inhibition, most hits filed as inhibitors. 410,000 compounds, 0.21% hits; note: % is set by controls: 0 for no effect and ±100 for the full control effect
# Target sequence (O94925 whole entry, looked up): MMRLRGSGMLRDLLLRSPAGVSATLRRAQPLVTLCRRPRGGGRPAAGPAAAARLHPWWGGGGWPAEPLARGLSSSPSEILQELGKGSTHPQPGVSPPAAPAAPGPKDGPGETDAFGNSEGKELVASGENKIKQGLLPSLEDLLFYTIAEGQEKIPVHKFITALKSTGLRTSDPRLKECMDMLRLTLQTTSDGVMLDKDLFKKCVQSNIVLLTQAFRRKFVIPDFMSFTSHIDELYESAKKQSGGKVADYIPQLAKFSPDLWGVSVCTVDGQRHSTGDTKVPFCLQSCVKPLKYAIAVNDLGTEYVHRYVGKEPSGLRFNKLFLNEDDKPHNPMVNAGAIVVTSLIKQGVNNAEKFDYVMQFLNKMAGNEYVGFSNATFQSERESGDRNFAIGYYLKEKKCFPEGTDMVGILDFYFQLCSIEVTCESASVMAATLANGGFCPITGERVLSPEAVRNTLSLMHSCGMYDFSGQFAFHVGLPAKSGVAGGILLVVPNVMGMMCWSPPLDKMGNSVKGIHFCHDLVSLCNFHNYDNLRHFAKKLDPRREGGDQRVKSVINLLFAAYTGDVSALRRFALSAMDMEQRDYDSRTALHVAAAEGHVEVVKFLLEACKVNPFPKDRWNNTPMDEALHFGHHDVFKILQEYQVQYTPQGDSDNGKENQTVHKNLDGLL
#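 Glutamate formation by hKGA was monitored fluorometrically using coupled glutamate oxidase, HRP and Amplex Red. Substrate was added as 1 mM L-glutamine solution; incubation was 30 min at RT after an initial read.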
# KAT2A inh = GCN5L2 (KAT2A) acetyltransferase inhibition. AID 504327. Q92830. GCN5L2 HAT assay, ThioGlo1 CoA-SH fluorescence. Potency, µM (series often up to 58.9 µM), for the others: at the top dose activity change, negative = inhibition, usual class: inhibitors. 390,000 compounds, 0.21% hits; note: % is set by controls: 0 for no effect and ±100 for the full control effect
#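 Titration-based screen in which CoA formation is detected via maleimide probe ThioGlo1 (50uM) turning fluorescent on thiol reaction; substrates H3(1-25) 75uM and acetyl-CoA 70uM, GCN5L2 20nM, 20 min incubation at room temperature.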
# VDR inh = inhibitors of human vitamin D receptor. Potency, µM, for the others: max response, negative = inhibition, hits mostly inhibitors. VDR-SRC2-3 peptide fluorescence polarization, 2 h. AID 504847. 400,000 compounds, 0.93% hits. P11473; note: % is set by controls: 0 for no effect and ±100 for the full control effect
#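 Inhibition of the VDR/SRC2-3 peptide interaction is quantified by fluorescence polarization. Compounds (23 nl, pintool) incubate with the reagents for 2 hours at ambient room temperature.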
# PLK1 PBD inh = PLK1 (human) polo-box domain binding inhibition; 360,000 compounds, 2.8% hits; Plk1 PBD binding of FITC phosphopeptide, fluorescence polarization; P53350; Potency, µM, without a hit: max response, negative = inhibition, hits mostly inhibitors; note: series mostly up to about 57 µM; % is set by controls: 0 for no effect and ±100 for the full control effect; nearly all actives have a fitted effect of over 65% in size
# PKM2 activator = activators of human pyruvate kinase M2 | 260,000 compounds, 0.34% hits | purified PKM2, Kinase-Glo ATP luminescence, activation; response scale: 0% is enzyme alone, no compound | P14618 | Potency, µM (titrated, usually from 57.5 µM), for inactives: top-dose activation, most hits filed as activators | AID 1631; note: % is set by controls: 0 for no effect and ±100 for the full control effect; nearly all actives have a fitted effect of over 55% in size
#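 Purified hPK-M2 (>95% pure) converted ADP (0.1 mM final) to ATP with 0.5 mM PEP in 50 mM imidazole pH7.2, KCl, MgCl2, Tween 20, BSA; 1 h at room temperature. ATP detected by Kinase-Glo luminescence.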
# Numbers without * were called inactive; ? = inconclusive; / = no result given; [ ] = dose if it differs, or a comment. Calls come from the whole dose curve; as a rule, active = well fitted curve in the direction sought with a large enough effect; inconclusive = small, poorly fitted or top-dose-only effect, or another doubt; inactive = no such curve, though single readings can be large; an effect the other way counts as inactive or inconclusive. Potency is the fitted concentration of half-maximal effect.
SMILES,Mito fusion act,GLS inhibitor,KAT2A inh,VDR inh,PLK1 PBD inh,PKM2 activator
CC1(C)CC(=O)C(C(C2=C(O)CC(C)(C)CC2=O)c2ccc([N+](=O)[O-])cc2)C(=O)C1 (stereo not given),-7%,23%,-2%,?,-12%,4%
COc1ccc(CN(C)C(=O)Cn2ccsc2=N)cc1OC,-3%,-9%,-4%,8%,?,/
Cc1ccsc1C(=O)Nc1ccc(S(=O)(=O)N2CCOCC2)cc1,6%,7%,1%,1%,-1%,/
CC(C)(C)c1ccc(C(=O)NN=C2CCCC2)cc1,-4%,-4%,2%,2%,4%,-1%
CC1CC=CC2C1C(=O)N(Cc1ccccc1)C2c1ccc(C(F)(F)F)cc1 (stereo not given),/,/,/,-21%,/,/
COc1ccccc1NC(=O)CSc1nc(N)c(C#N)cc1C#N,-5%,0%,-1%,-9%,6%,14µM*
N#C/C(=C\c1ccccc1)C(=O)NNS(=O)(=O)c1ccc(Br)cc1,/,?,-21%,45µM*,21µM*,/
FC(F)(F)c1ccc(-c2cccc3c2C2CC3CCN2C(=S)NCCc2ccccc2)cc1 (stereo not given),/,3%,/,/,1%,/
CCNc1ncc2nc(-c3cccc(C#N)c3)c(=O)n(CCC#N)c2n1,/,/,-9%,5%,/,/
COc1ncc2nc(-c3cccs3)c(=O)n(CCC#N)c2n1,/,/,35µM*,-7%,/,/
Cc1ccc(OCc2nc(C#N)c(N3CCN(Cc4ccccc4)CC3)o2)cc1,15%,45%,-22%,9%,27µM*,3%
C=C1CCN(C(CC(C)C)C(=O)NCc2ccc(Cl)cc2)S(=O)(=O)c2ccccc21 (stereo not given),/,/,/,2%,/,/
COc1cc2[nH]c(=S)nc(NCCc3ccc(C)cc3)c2cc1OC,0%,4%,4%,-7%,30µM*,15%
O=[N+]([O-])/C=C\c1ccc(N2CCOCC2)cc1,/,23%,/,25µM*,30µM*,/
COc1ccc(C(=O)Nc2ccc(NC(=O)c3cccs3)cc2)cc1Cl,0%,-15%,-1%,?,3.8µM*,-11%
COCc1cc(O)c(O)c(O)c1-c1c(COC)cc(O)c(O)c1O,/,/,0%,16µM*,/,/
CCOC(=O)c1c(S(=O)(=O)NCC(=O)Nc2ccccc2OC)c(C)n(C)c1C,-3%,4%,-2%,2%,4%,/
Cc1ccc2c(c1)C1C=CCC1C(C(=O)O)N2 (stereo not given),-7%,/,25µM*,/,/,14%
CC(=O)Nc1cc(=O)c2cccnc2[nH]1,/,16µM*,/,-1%,?,/
COc1cccc(-c2cc(NCc3cccs3)ncn2)c1,/,/,-23%,0%,/,/
O=C(COc1ccc(Cl)cc1)Nc1nc(-c2ccncc2)cs1,5%,-7%,-19%,?,9.5µM*,/
Cc1cc2nc(-c3ccc(SCC(=O)NC(C)C)nc3)[nH]c2cc1C,10%,/,-13%,/,/,/
CC(C)c1ccccc1NC(=O)COC(=O)/C=C/c1cccc([N+](=O)[O-])c1,-4%,-18%,1%,?,15µM*,-1%
O=C(NCCC1CCCCN1S(=O)(=O)c1ccc(F)cc1)C(=O)NCc1cccnc1 (stereo not given),-2%,3%,-5%,-16%,-7%,/
CN(C)c1nc(=NCc2ccco2)ss1,-11%,?,-4%,28µM*,2.7µM*,23%
Cc1c(Cl)cccc1N1CC(C)(C)C1=O,-1%,0%,4%,-14%,27µM*,-2%
